Laboratory results taken from article PMC4666376, “Characterisation of aptamer–target interactions by branched selection and high-throughput sequencing of SELEX pools”.

Molecular target: PAI-1 wild type, active (human, UniProt P05121 24-402)
Test: branched SELEX with high-throughput sequencing; PAI-1 immobilised on polyclonal anti-PAI-1 antibody; HBS (10 mM HEPES pH 7.4, 140 mM NaCl), 2 mM MgCl2, 2 mM CaCl2, 0.1% BSA; RNA pool 100 nM; PAI-1 captured on antibody-coated wells; 45 min; binding temperature not stated (PAI-1 capture at room temperature); high values mean tight binding;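 also: Pool frequency after one selection round with this target divided by frequency before selection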
Conditions: protein: recombinant; tags: N-terminal His6; structured_RNA; 2'-F pyrimidines

Chain of PAI-1 wild type, active (P05121 24-402): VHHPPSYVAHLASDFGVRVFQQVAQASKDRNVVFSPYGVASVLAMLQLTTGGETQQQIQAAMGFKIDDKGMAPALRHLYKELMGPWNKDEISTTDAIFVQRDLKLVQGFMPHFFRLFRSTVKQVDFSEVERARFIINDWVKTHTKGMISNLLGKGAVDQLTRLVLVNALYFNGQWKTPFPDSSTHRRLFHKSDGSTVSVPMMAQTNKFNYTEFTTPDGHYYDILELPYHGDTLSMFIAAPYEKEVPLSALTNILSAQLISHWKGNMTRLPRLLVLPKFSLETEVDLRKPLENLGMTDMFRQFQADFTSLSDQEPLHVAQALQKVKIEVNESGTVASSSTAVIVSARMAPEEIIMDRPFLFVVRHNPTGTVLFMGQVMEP

Sequence	binding signal [enrichment factor]
GGGGCCACCAACGACAUUGAACUUGUAGUACCUGUAUUGGGUAUGACCUCAGUGUUGAUAUAAAUAGUGCCCAUGGAUC	1.61
GGGGCCACCAACGACAUUCUACGUCGUAGUCGCUUAGCGAUGACCGUUAGAUGUUGAUAUAAAUAGUGCCCAUGGAUC	0.74
GGGGCCACCAACGACAUUGUGACCCACCAUUAUAUGGUGACUAGUAGCGUGUUGUUGAUAUAAAUAGUGCCCAUGGAUC	0.17
GGGGCCACCAACGACAUUGCGCUACGAUCAAAACACGUAGUAGUGCAACGAAUGUUGAUAUAAAUAGUGCCCAUGGAUC	0.29
GGGGCCACCAACGACAUUGACCCAUCUCGCGUUUCCGGGAUGACUAGUAGAAUGUUGAUAUAAAUAGUGCCCAUGGAUC	0.56
GGGGCCACCAACGACAUUUCGCAGCUUCGUAGUACAGGCGCAAGUUGACACAUGUUGAUAUAAAUAGUGCCCAUGGAUC	1.47
GGGGCCACCAACGACAUUGUCGUAGGCAAGUGUACGAAUCUUUGCUGACCAGUGUUGAUAUAAAUAGUGCCCAUGGAUC	2.67
GGGGCCACCAACGACAUUUGCGUAAGCAACCUUGGUGUUAUAUUCACCAGAUCGUUGAUAUAAAUAGUGCCCAUGGAUC	0.63
GGGGCCACCAACGACAUUCAGGCCGUAGGAUGUUAUAUCCGAUCCUGAUCUUCGUUGAUAUAAAUAGUGCCCAUGGAUC	1.4
GGGGCCACCAACGACAUUCAACGACCAGUACGUGUGAGGGCGUACAUCAUGUAGUUGAUAUAAAUAGUGCCCAUGGAUC	0.37
GGGGCCACCAACGACAUUGUGCCAUGUAGAUCUUUAGGAGAUCGACCAGCAGUGUUGAUAUAAAUAGUGCCCAUGGAUC	0.57
